# Hits are enriched below; roughly 2.1% of the tested compounds scored in any of these assays.
# EBV LMP1 NFkB – reduces LMP1-driven NF-kappaB luciferase signal. 0.69% of 350,000 active. AID 504558. inhibition, % at 12.5 µM. LMP1-induced NF-kappaB luciferase reporter cells, luminescence; in the data active = inhibition above about 41%; inconclusive = no clear call, values can overlap the other calls;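 note: 0% = neutral control wells and 100% = reference inhibitor control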
# TRPM1 prom inh – MITF TRPM1 promoter inhibition in SK-MEL-5 cells. SK-MEL-5 TRPM1 promoter luciferase, 24 h. inhibition, % at 12.5 µM. AID 488899. 0.83% of 330,000 active;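 active = mean inhibition across replicates of 60% or more, whatever share of single replicates reaches that level; inconclusive = some that reach 60%, reason not given; inactive = mean inhibition across replicates below 60%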
# PAX8 inh HTS – inhibitors of PAX8 transcriptional activity in RMG-I cells | inhibition, % at 12.6 µM | RMG-I TPO-luciferase reporter, SteadyGlo, 24 h | 1.2% of 360,000 active;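 active = mean replicate inhibition at least 60% with every replicate also reaching 60%; inconclusive = only one of the two criteria is met; inactive = mean below 60% and not all replicates reaching 60%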;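 note: luciferase light reporting Pax8 driven TPO promoter activity; plate controls were median of neutral control wells for no effect and mitoxantrone controls for full effect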
# aSyn 5UTR inh – 5' untranslated region of α-synuclein, MLPCN primary screen; alpha-synuclein 5'UTR reporter, inhibitor activity; inhibition, % (tested at 7.5 µM); 0.82% of 300,000 active; in the data active = inhibition above about 60%; inconclusive = no clear call, values can overlap the other calls;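 note: H4 neuroglioblastoma cells stably carrying SNCA 5'UTR luciferase fusion; 0% = DMSO wells and 100% = positive control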
# Shn3 inh set2 – Schnurri-3 reporter inhibition in Clone20 osteoblasts; Clone20 osteoblast Shn3 3'UTR firefly luciferase, 24 h; inhibition, % at 12.5 µM; 0.52% of 360,000 active; AID 588674;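 active = mean inhibition of at least 75% with every replicate also reaching 75%; inconclusive = mean inhibition at least 75% but some replicate below; inactive = mean inhibition below 75%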;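 note: 0% = median of neutral control wells and 100% = pilot-screen positive control compound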
# Numbers without * were called inactive; ? = inconclusive; . = no result shown.
SMILES,EBV LMP1 NFkB,TRPM1 prom inh,PAX8 inh HTS,aSyn 5UTR inh,Shn3 inh set2
COc1cccc(/C=N/NC(=O)C[n+]2ccccc2)c1O,3,11,13,4,-20
C[C@H](CO)N1C[C@H](C)[C@H](CN(C)S(=O)(=O)c2ccccc2)Oc2ccc(NC(=O)CCN3CCOCC3)cc2CC1=O,.,.,-14,.,.
Cc1ccsc1/C=N\NC(=O)c1n[nH]c2c1CCC2,35,7,20,69*,-5
COc1cc(C2C3=C(COC3=O)Oc3cc4c(cc32)OCO4)ccc1OC(C)=O (stereo not drawn),-2,24,-4,.,1
O=C(/C=C/c1cccc([N+](=O)[O-])c1)Nc1ccc(NC(=O)c2cccs2)cc1,-50,4,.,-13,4
O=C(Nc1ccccc1)NC1(C(=O)NCc2ccc3c(c2)OCO3)CCCCC1,1,-2,.,2,-6
CCc1n[nH]c(=O)c2cc3cc(OC)ccc3n12,-8,-1,-29,12,20
O=C(C1=C[C@H](c2coc3ccccc3c2=O)C[C@H](OCc2ccc(CO)cc2)O1)N1CCCCCCC1,.,.,-18,.,.
Nc1ccc(Oc2cccc(Oc3ccc(N)cc3)c2)cc1,37,81*,13,87*,45
CCS(=O)(=O)c1ncc(Cl)c(C(=O)Nc2ccccc2OC)n1,-19,41,5,4,97*
CCC(=O)NC(c1ccco1)c1cc(Br)c2cccnc2c1O (stereo not drawn),.,.,35,.,38
C/C=C/c1cccc(-c2nc(C(=O)NCc3cccc(OC)c3)cc3c2[C@H](CCO)N([S@@](=O)C(C)(C)C)C3)c1,.,.,-4,.,.
COc1cccc(-n2nnnc2SCC(=O)Nc2ccccc2OC)c1,-1,5,-5,7,9
COc1cccc(/C=N/NC(=O)CSc2nnc(C)n2-c2ccccc2)c1O,3,5,.,38,49
Oc1ccc(-c2n[nH]c(C(F)(F)F)c2-c2ccccc2)c(O)c1,7,8,7,-16,87*
CC(Sc1nc(-c2ccc(F)cc2)cs1)C(=O)N1c2ccccc2CC1C (stereo not drawn),59*,13,26,-23,15
O=C1C(Cl)=C(NCc2ccco2)C(=O)c2ccccc21,-6,94*,0,.,-5
COc1cc([C@@H]2c3cc4c(cc3[C@@H](NC3CCN(Cc5ccccc5)CC3)[C@H]3COC(=O)[C@H]23)OCO4)cc(OC)c1O,.,.,.,103*,.
COc1cccc2sc(NC(=O)c3ccc(S(=O)(=O)N4CCOCC4)cc3)nc12,-11,4,.,-3,5
C[C@@H]1CN([C@@H](C)CO)C(=O)c2cc(NC(=O)c3ccncc3)ccc2O[C@@H](C)CCCCO[C@H]1CN(C)Cc1ccc(C(F)(F)F)cc1,.,.,51,.,.
COC(=O)CCCCC1SCC(NC(=O)OC)C1NC(=O)OC (stereo not drawn),7,4,.,9,-6
CN(Cc1ccccc1)C1=CC(=[N+]2CCCC2)CC(C)(C)C1,15,77*,58,-18,88*
Cc1ccc(CC#N)c(-c2c(CC#N)ccc(C)c2C)c1C,-1,.,7,.,-6
O=C(COC(=O)CCc1c[nH]c2ccccc12)NCc1ccccc1,1,7,21,6,4
Cn1nnnc1Sc1ncnc2scc(Br)c12,27,-17,56,.,97*
SMILES,EBV LMP1 NFkB,TRPM1 prom inh,PAX8 inh HTS,aSyn 5UTR inh,Shn3 inh set2
O=C(Nc1cccc(Cl)c1N1CCCC1)c1ccc([N+](=O)[O-])o1,9,23,11,.,-30
Cc1ccc([C@@H]2CC=C(C(=O)O)[C@H](c3ccccc3F)N2S(=O)(=O)c2ccccc2C)cc1,10,0,-4,.,-4
CCSc1ncc(Cl)c(C(=O)Nc2ccc(S(N)(=O)=O)cc2)n1,0,10,70*,5,25
CCOC(=O)c1sc(=S)n(C)c1NC(=O)c1ccccc1Cl,4,0,76*,-6,14
CCOc1ccc(-n2c(-c3ccc(Br)cc3)c[n+]3c2CCCCC3)cc1,22,63*,95*,-7,73
O=C1C=CC(=O)N1CCCCCCCCCCN1C(=O)C=CC1=O,-4,91*,68*,.,93*
C[C@@H]1CCCCO[C@H](CN(C)Cc2ccc(C(F)(F)F)cc2)[C@@H](C)CN([C@@H](C)CO)C(=O)c2cc(NS(=O)(=O)c3cccs3)ccc2O1,.,.,89*,.,.
Nc1nc2ncc(CNc3ccc(C(=O)N[C@@H](CCC(=O)O)C(=O)O)cc3)nc2c(=O)[nH]1,-4,3,.,9,2
CC(Oc1ccc(Cl)cc1Cl)c1nc(-c2ccc(NC(=O)c3cccnc3)cc2)no1 (stereo not drawn),-12,0,.,92*,67
COc1ccc(-c2csc(N(CCCN(C)C)C(=O)c3ccccc3C)n2)cc1,-6,9,12,-18,12
CCN(CC)c1ccc2cc(NC(=O)CCC(=O)O)c(=O)oc2c1,38,92*,.,120*,61
O=C(c1ccccc1F)N1CCCC(c2ccccc2)C1 (stereo not drawn),-1,1,67*,20,7
Cc1cc(=O)[nH]c(N/N=C/c2ccccn2)n1,16,29,53,74*,89*
CN(Cc1ccc(Cl)cc1)C(C(=O)NC1CCCCC1)c1cc2ccccc2o1 (stereo not drawn),.,.,6,.,-14
COc1ccc(CNC(=O)C(c2ccc(C)cc2)N(Cc2cccs2)C(=O)c2ccc3c(c2)OCCO3)cc1 (stereo not drawn),24,5,.,3,89*
CC(C)N(C(=O)[C@H]1C[C@H](CC(=O)NCCCN(C)C)C(=O)N2CCc3c([nH]c4cc(-c5ccco5)ccc34)[C@]12C)C(C)C,-5,73*,13,.,-26
C[C@H](CO)N1C[C@H](C)[C@@H](CN(C)Cc2ccc(Oc3ccccc3)cc2)Oc2ccc(NS(=O)(=O)c3ccc(Cl)cc3)cc2CC1=O,.,.,101*,.,.
CCOC(=O)C1CCN(C(=O)c2[nH]c(C(F)(F)F)nc2-c2ccccc2)CC1,.,.,3,.,-2
COc1ccc(NC(=O)N2CCCCN3[C@H](CO)[C@@H](c4ccc(C#Cc5ccccc5)cc4)[C@H]3C2)cc1,.,.,16,.,.
Cc1ccc(Nc2ccccc2)cc1,-1,-8,-18,-15,-13
CC1(c2ccccc2)NC(=O)N(CC(=O)Nc2nc(-c3ccccn3)cs2)C1=O (stereo not drawn),13,13,.,54,45
Cc1cccc2cc(C#N)c(SCC(=O)NNC(=O)Cc3ccccc3)nc12,-6,5,21,9,11
O=C(C[C@H]1CC[C@H]2[C@@H](COC[C@@H](O)CN2S(=O)(=O)c2cccc(Cl)c2)O1)Nc1ccc(-c2ccccc2)cc1,.,.,87*,.,.
O=C(Nc1cccc(Cl)c1)Nc1nnc(-c2ccncc2)s1,11,-3,104*,51,35
OCc1ccc(-c2nn(Cc3ccccc3)c3ccccc23)o1,93*,-5,9,19,9
CCN1CCN(CCCNC(=O)C2CCN(c3nnc(-n4cccc4)s3)CC2)CC1,-1,2,4,-19,-3
C[C@H]1CCCCO[C@@H](CN(C)S(=O)(=O)c2ccc(F)cc2)[C@@H](C)CN([C@@H](C)CO)C(=O)c2cc(NC(=O)Nc3ccc(F)cc3)ccc2O1,.,.,52,.,.
CC(C)(C)c1nnc(N/N=C/c2cc(Br)ccc2O)n(N)c1=O,?,68*,61*,116*,86*
C[C@H](CO)N1C[C@H](C)[C@H](CN(C)Cc2ccc(C(F)(F)F)cc2)OCCCC[C@H](C)Oc2ccc(NC(=O)Cc3ccccc3)cc2C1=O,.,.,110*,.,.
